A selection: hits, their analogues and other compounds. The true share with any hit is near 19%.
HT1080-NT tox: qHTS for induction of synthetic lethality in tumor cells producing 2HG: qHTS for the HT-1080-NT fibrosarcoma cell line. HT-1080-NT fibrosarcoma viability, CellTiter-Glo ATP luminescence, 48 h. Potency, µM (top dose mostly 46.1 µM), for inactives: at the top dose activity, negative = less viability, usual class: cytotoxic. hit rate 1.6% among 360,000. AID 686970, 2013;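 note: NT is the 2HG producing partner of a matched IDH1 knockdown line; potency is the fitted concentration of half-maximal effect; 0% = DMSO-treated cells and -100% = media-only wells without cells; nearly all actives have a fitted effect of over 55% in size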
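Fibrosarcoma NT cells, 750 per well in 5% FBS RPMI, were exposed to compound for 48 hours. Viability: CellTiter-Glo luminescence.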
IL-1B inflam inh: qHTS for Inhibitors of Inflammasome Signaling: IL-1-beta AlphaLISA Primary Screen | THP-1 LPS/ATP IL-1B secretion, AlphaLISA, 16 h; hits give low values | activity change, % at 57.5 µM | hit rate 4.7% among 360,000 | AID 743279, 2014; in the data active = activity change below about -50%; inconclusive = mostly about -30% to -49%
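THP-1 cells pretreated 1 hr with compounds (up to 57.5 uM final), then stimulated with LPS (250 ng/mL final) plus ATP (1.25 mM final); secreted IL-1B measured by AlphaLISA after 16 hr, decreased signal indicating inhibition.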
TDP1 cell noCPT: qHTS for Inhibitors of human tyrosyl-DNA phosphodiesterase 1 (TDP1): qHTS in cells in absence of CPT; DT40 Tdp1-/- hTDP1 cells, no CPT, ATP luminescence, 48 h; Potency, µM (series often up to 46.2 µM), for inactives: top-dose activity change, negative = growth inhibition, usual class: inhibitors; hit rate 15% among 420,000; note: potency is the fitted concentration of half-maximal effect; nearly all actives have a fitted effect of over 55% in size
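Growth kinetics read by CellTiter-Glo luminescence after ≥48 hr at 37 °C. Cells: DT40 Tdp1-/- stably carrying human TDP1, 400 per well, compound exposure in the absence of CPT (DMSO vehicle).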
TDP1 cell CPT: qHTS for Inhibitors of human tyrosyl-DNA phosphodiesterase 1 (TDP1): qHTS in cells in presence of CPT; chicken DT40 Tdp1-/-;hTDP1 cells + 20 nM CPT, ATP luminescence, 48 h; Potency, µM (highest dose often 46.2 µM), inactives show at the top dose activity change, negative = growth inhibition, usual class: inhibitors; hit rate 12% among 420,000; note: potency is the fitted concentration of half-maximal effect; nearly all actives have a fitted effect of over 55% in size
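Chicken DT40 Tdp1-/- cells complemented with human TDP1, 400 cells/well, exposed to compounds plus 20 nM camptothecin for at least 48 h at 37 C; viability read as ATP content by CellTiter-Glo luminescence.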
HT1080 IDH1KD tx: qHTS for induction of synthetic lethality in tumor cells producing 2HG: qHTS for the HT-1080-IDH1KD cell line; HT-1080 IDH1 knockdown viability, ATP luminescence, 48 h; Potency, µM (doses to about 46.1 µM), for inactives: at the top dose activity, negative = toxicity, most hits filed as cytotoxic; hit rate 2% among 360,000; AID 686971, 2013;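 note: potency is the fitted concentration of half-maximal effect; 0% = DMSO wells and -100% = cell-free medium wells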
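Using the IDH1-knockdown HT-1080 line run in the same batch and compound series as the NT line, viability after 48 h at 37 °C was determined by CellTiter-Glo luminescence and expressed as % activity.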
An asterisk follows results filed as active; ! = a repeat was not active. Unless noted, calls come from the whole dose curve; as a rule, active = well fitted curve in the direction sought with a large enough effect; inconclusive = small, poorly fitted or top-dose-only effect, or another doubt; inactive = no such curve, though single readings can be large; an effect the other way counts as inactive or inconclusive. Unless noted, % is set by controls: 0 for no effect and ±100 for the full control effect.

Screening Cc1cccc(-n2c(SCC(=O)N3CCN(c4ccccn4)CC3)nnc2N2CCOCC2)c1 returned HT1080-NT tox 18.9%, IL-1B inflam inh -15.8, TDP1 cell noCPT 13.3%, TDP1 cell CPT 0.4% and HT1080 IDH1KD tx 4.2%.
For COc1ccc(OC)c(/C=C/C(=O)OCC(=O)c2c(N)n(C)c(=O)n(C)c2=O)c1 the results were HT1080-NT tox 6.6%, IL-1B inflam inh 5.3, TDP1 cell noCPT -11.2%, TDP1 cell CPT -0.5% and HT1080 IDH1KD tx 7.8%.
`O=C(/C=C(\c1ccc(Cl)cc1)n1cncn1)c1ccc(Cl)cc1` gave HT1080-NT tox -0.5%, IL-1B inflam inh -57.3*, TDP1 cell noCPT 16.4µM*, TDP1 cell CPT inconclusive and HT1080 IDH1KD tx -11.4%.
`COc1ccc2c(CNCc3cccs3)c(C(=O)O)n(Cc3ccc(C)cc3)c2c1` gave TDP1 cell noCPT -15.3% and TDP1 cell CPT -4.7%.
`O=C(c1ccc(Cl)c([N+](=O)[O-])c1)N(Cc1ccc(F)cc1)C1CCS(=O)(=O)C1` (centres undefined) gave HT1080-NT tox -2.0%, IL-1B inflam inh -94.7*, TDP1 cell noCPT inconclusive, TDP1 cell CPT 6.2% and HT1080 IDH1KD tx 0.1%.
`COCCNC(=O)CCCN1C(=O)CCn2nc(-c3cccn3C)cc21` gave TDP1 cell noCPT 9.4% and TDP1 cell CPT -13.3%.
Screening Cn1c(=O)c2c(SCCN3CCOCC3)nc(C3CCCC3)nc2n(C)c1=O returned HT1080-NT tox -5.0%, IL-1B inflam inh 29.6, TDP1 cell noCPT 20.6µM*, TDP1 cell CPT 16.4µM* and HT1080 IDH1KD tx 6.4%.
O=C(N/N=C/c1ccccc1)c1[nH]c2ccc(Br)cc2c1-c1ccccc1 was read as HT1080-NT tox 0.461µM*, IL-1B inflam inh 24.8, TDP1 cell noCPT 1.16µM*, TDP1 cell CPT 1.16µM* and HT1080 IDH1KD tx 0.731µM*.
Screening Cc1ccc(/C=C(\C#N)c2nc3ccccc3[nH]2)s1 returned HT1080-NT tox -9.4%, IL-1B inflam inh -9.7, TDP1 cell noCPT -14.2%, TDP1 cell CPT 2.4% and HT1080 IDH1KD tx inconclusive.
Screening CN(C)c1ccc(/C=C/c2ccc3cc(N(C)C)ccc3n2)cc1 returned TDP1 cell noCPT inconclusive and TDP1 cell CPT 12.6µM*.
For COCCCNC(=S)N/N=C/c1cccc(OC)c1O the results were HT1080-NT tox inconclusive, IL-1B inflam inh -2.6, TDP1 cell noCPT 0.651µM*, TDP1 cell CPT 0.82µM* and HT1080 IDH1KD tx inconclusive.
COc1ccc(-n2c(=O)c3ccc(C(=O)NCc4ccc(C)cc4)cc3n(CC(=O)Nc3ccc(C)cc3)c2=O)cc1 was read as TDP1 cell noCPT 20.6µM* and TDP1 cell CPT inconclusive.
Cc1oc(-c2cccc(Br)c2)nc1Cn1c(=O)cc(-c2ccccc2)c2c(C)nn(C)c21 was read as TDP1 cell noCPT -17.2% and TDP1 cell CPT -1.8%.
COc1cccc(/C=C(\C#N)c2nc3ccccc3[nH]2)c1OCC(=O)O was read as HT1080-NT tox -2.0%, IL-1B inflam inh 5.6, TDP1 cell noCPT 11.1%, TDP1 cell CPT -2.6% and HT1080 IDH1KD tx -3.0%.
Screening COc1ccc(-c2c3c(=O)n(C)c(=O)n(C)c3c3c(-c4ccccc4)nc4ccccc4n23)cc1 returned TDP1 cell noCPT 2.31µM* and TDP1 cell CPT -2.6%.
For COc1ccc(NC(=O)NC(C)c2ccc3c(c2)OCO3)c(OC)c1 (centres undefined) the results were HT1080-NT tox 1.4%, IL-1B inflam inh 3.5, TDP1 cell noCPT -19.8%, TDP1 cell CPT -2.5% and HT1080 IDH1KD tx 0.9%.
For COc1cccc(C#Cc2ccc3c(c2)O[C@@H](CN(C)C(=O)c2ccccn2)[C@@H](C)CN([C@H](C)CO)S3(=O)=O)c1 the results were HT1080-NT tox -1.9%, IL-1B inflam inh -3.8, TDP1 cell noCPT inconclusive, TDP1 cell CPT inconclusive and HT1080 IDH1KD tx -21.4%.
Screening COCC(=O)N1CCC(Oc2ccc(C(=O)NC3Cc4ccccc4C3)cc2)CC1 returned HT1080-NT tox -3.2%, IL-1B inflam inh inactive, TDP1 cell noCPT -29.8%, TDP1 cell CPT -26.1% and HT1080 IDH1KD tx 0.4%.
Screening O=C(NCCc1ccccc1)c1ccc2c(c1)N(Cc1c(F)cccc1Cl)C(=O)CS2 returned TDP1 cell noCPT 9.2µM* and TDP1 cell CPT 14.6µM*.
O=[N+]([O-])c1ccc2c(c1N1CCCCC1)=NC1(CCCCC1)[N+]=2[O-] was read as HT1080-NT tox -8.7%, IL-1B inflam inh 2.8, TDP1 cell noCPT 20.6µM*, TDP1 cell CPT 20.6µM* and HT1080 IDH1KD tx -5.0%.
O=C(NCc1ccc2c(c1)OCO2)c1cc(-c2ccncc2)nc2ccccc12 was read as HT1080-NT tox -6.7%, IL-1B inflam inh 3.1, TDP1 cell noCPT inconclusive, TDP1 cell CPT 16.4µM* and HT1080 IDH1KD tx -0.2%.
Screening Fc1ccc(Nc2nc(SCc3ccccc3F)nc3ccccc23)cc1 returned TDP1 cell noCPT 16.4µM* and TDP1 cell CPT 16.4µM*.
For COc1cccc(Cn2c(-c3nonc3NC(C)=O)nc3ccccc32)c1 the results were TDP1 cell noCPT 13µM* and TDP1 cell CPT 13µM*.
For COc1ccc(C(=O)NC(=S)NCc2cccnc2)cc1Cl the results were HT1080-NT tox -0.2%, IL-1B inflam inh -12.2, TDP1 cell noCPT inconclusive, TDP1 cell CPT -21.8% and HT1080 IDH1KD tx -4.5%.
Screening COc1ccc(-n2c(SCC#N)nc3c(sc(=S)n3-c3ccccc3)c2=O)c(OC)c1 returned HT1080-NT tox 2.1%, IL-1B inflam inh -20.9, TDP1 cell noCPT inconclusive, TDP1 cell CPT inconclusive and HT1080 IDH1KD tx -8.9%.
`CCN(CC)S(=O)(=O)c1ccc(N2CCOCC2)c(NS(=O)(=O)c2cccs2)c1` gave HT1080-NT tox 2.7%, IL-1B inflam inh 11.7, TDP1 cell noCPT 2.9%, TDP1 cell CPT 0.4% and HT1080 IDH1KD tx 1.8%.
COc1ccc(NC(=O)CSc2n[nH]c(-c3ccccn3)n2)cc1 was read as HT1080-NT tox -14.7%, IL-1B inflam inh 150.2, TDP1 cell noCPT 23.1µM*, TDP1 cell CPT 16.4µM* and HT1080 IDH1KD tx inconclusive.

From PubChem
